These results are taken from article PMC5540273 (PLoS ONE, 2017).

Values joined by “and” are separate entries in the source; they are usually repeats but may differ in a detail not shown here. Equal values may be shown once. Read-outs that look alike come from different tables or passages of the source.

In one assay the test system is SIK2. The conditions noted are these: n = 1.
The next assay has as its system SIK. The note with it: concentration: 1 μM, replicates: in singlicate; n = 1.
The next assay has as its system SLK. The note with it: n = 1.
For another assay, the system named is T1, SNARK.
T1 construct: gene NUAK2
The note with it: n = 1.

The test system of a further assay is SNRK. The conditions noted are these: concentration: 1 μM, replicates: in singlicate; n = 1.
The test system of another assay is SRC. The conditions noted are these: n = 1.
In another assay the test system is SRMS. The conditions noted are these: concentration: 1 μM, replicates: in singlicate; n = 1.
Another assay deals with SRPK1. The note with it: n = 1.
Another assay has as its system SRPK2. The conditions noted are these: concentration: 1 μM, replicates: in singlicate; n = 1.
A further assay has as its system SRPK3. The note with it: concentration: 1 μM, replicates: in singlicate; n = 1.
The mark [1] stands for this setting: concentration: 1 μM, replicates: in singlicate.
The mark [2] stands for this setting: concentration: 1 μM,replicates: in singlicate, 1 µM.
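Also: KINOMEscan kinase panel screen.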

On to `COc1ccc(Nc2nccc(NCCNC(=O)Nc3ccccc3F)n2)cc1` [GSK1379901], for which the “%Inh” value came out at 2% with SIK2 (setting [1]); 0% with SIK; 11% in the assay on SLK (setting [1]); 0% with SNARK (setting [1]); 0% in the assay on SNRK; 0% in the assay with SRC (setting [1]). Moreover, the “%Inh” value with SRMS, with SRPK1 (setting [1]), with SRPK2 and with SRPK3 was 0% throughout.

With `Cn1ccc2ncnc(Oc3cccc(C(=O)Nc4ccccc4)c3)c21`, the “%Inh” value was found to be 5% in the assay with SIK2 (setting [1]); 15% with SIK; 13% in the assay with SLK (setting [1]); 23% in the assay on SNARK (setting [1]); 9% in the assay on SNRK; 0% with SRC (setting [1]). For the same compound, the “%Inh” value with SRMS, with SRPK1 (setting [1]), with SRPK2 and in the assay on SRPK3 was 0% throughout.

For `NC(=O)c1nnc2ccccc2c1N`, the “%Inh” value was determined as 6% in the assay on SIK2 (setting [1]); 9% with SIK; 0% in the assay on SLK (setting [1]); 67% in the assay with SNARK (setting [1]); 14% in the assay on SNRK; 6% in the assay with SRC (setting [1]). Besides, the “%Inh” value is given as 0% in the assay on SRMS, 45% in the assay with SRPK1 (setting [1]), 0% with SRPK2 and 32% with SRPK3.

For the compound `CC(C)(C)c1ccc(C(=O)Nc2cn3cc(-c4cccnc4)ccc3n2)cc1`, the “%Inh” value came to 25% in the assay on SIK2 (setting [1]); 22% in the assay with SIK; 19% in the assay on SLK (setting [1]); 5% in the assay on SNARK (setting [1]); 20% in the assay on SNRK; 3% with SRC (setting [1]). Further, the “%Inh” value came out at 0% in the assay with SRMS, 15% in the assay with SRPK1 (setting [1]), 0% with SRPK2 and 0% in the assay on SRPK3.

Take `Cn1ccc2ncnc(Oc3ccc(Nc4nc5ccccc5[nH]4)cc3)c21`: the “%Inh” value is reported as 10% in the assay with SIK2 (setting [1]); 0% with SIK; 14% in the assay with SLK (setting [1]); 0% with SNARK (setting [1]); 0% in the assay with SNRK; 3% in the assay with SRC (setting [1]). Further, the “%Inh” value in the assay with SRMS came out at 0%; in the assay on SRPK1 (setting [1]), 0%; with SRPK2, 7%; in the assay on SRPK3, 0%.

As to `Cc1csc(-c2nc(Nc3ccncc3)c3ccccc3n2)n1` [GW869640], the “%Inh” value stood at 1% in the assay with SIK2 (setting [1]); 4% in the assay on SIK; 22% with SLK (setting [1]); 26% in the assay on SNARK (setting [1]); 20% with SNRK; 8% in the assay on SRC (setting [1]). For the same compound, the “%Inh” value was determined as 25% in the assay with SRMS, 0% in the assay on SRPK1 (setting [1]), 0% with SRPK2 and 39% with SRPK3.

Turning to `O=C(Nc1n[nH]c2nc(-c3nccs3)c(Br)cc12)C1CCCC1` [SB-742609], the “%Inh” value with SIK2 (setting [1]) stood at 0%; in the assay on SIK, 5%; in the assay with SLK (setting [1]), 7%; with SNARK (setting [1]), 0%; in the assay with SNRK, 0%; with SRC (setting [1]) it was 0%. For the same compound, the “%Inh” value came out at 0% in the assay with SRMS, 0% in the assay on SRPK1 (setting [1]), 0% with SRPK2 and 13% with SRPK3.

For the compound `COc1ccccc1-c1ccc2c(NC(=O)C3CC3)n[nH]c2n1` [SB-711239], the “%Inh” value worked out at 0% in the assay with SIK2 (setting [1]); 3% in the assay on SIK; 8% with SLK (setting [1]); 8% in the assay with SNARK (setting [1]); 14% in the assay on SNRK; 6% with SRC (setting [1]). In addition, the “%Inh” value was 0% in the assay with SRMS, 0% with SRPK1 (setting [1]), 31% in the assay on SRPK2 and 13% with SRPK3.

On to `COc1ccccc1CNC(=O)c1cc(C(=O)c2ccccc2C)c[nH]1` [GSK364507], for which the “%Inh” value is 0% in the assay with SIK2 (setting [1]); 14% with SIK; 5% in the assay on SLK (setting [1]); 0% in the assay on SNARK (setting [1]); 0% in the assay on SNRK; 0% in the assay with SRC (setting [1]). The “%Inh” value in the assay with SRMS came to 0%; in the assay with SRPK1 (setting [1]), 26%; with SRPK2, 0%; in the assay with SRPK3, 0%.

As for `COc1ccc2nc(-c3cccc(C)n3)nc(Nc3ccncc3)c2c1` [GSK204919], the “%Inh” value with SIK2 (setting [1]) was 2%; in the assay on SIK, 0%; in the assay on SLK (setting [1]) it was 9%; in the assay on SNARK (setting [1]) it was 0%; with SNRK it was 0%; in the assay with SRC (setting [1]), 5%. Also, the “%Inh” value came to 0% in the assay with SRMS, 26% in the assay on SRPK1 (setting [1]), 0% with SRPK2 and 16% in the assay on SRPK3.

`Cl.c1ccc(-c2n[nH]cc2-c2ccnc(-c3ccc(CN4CCOCC4)cc3)c2)nc1` [GW776245]: the “%Inh” value in the assay with SIK2 (setting [1]) was 0%; with SIK, 23%; in the assay on SLK (setting [1]), 0%; in the assay on SNARK (setting [1]), 0%; in the assay with SNRK, 0%; in the assay with SRC (setting [1]) it was 15%. For the same compound, the “%Inh” value in the assay on SRMS was 0%; in the assay on SRPK1 (setting [1]), 0%; in the assay with SRPK2, 0%; in the assay with SRPK3, 41%.

In the case of `Cc1c(O)cccc1Nc1ccnc2ccc(C(F)(F)F)cc12.Cl` [GW466413], the “%Inh” value with SIK2 (setting [1]) is listed as 0%; in the assay on SIK, 0%; with SLK (setting [1]), 8%; in the assay with SNARK (setting [1]) it was 0%; with SNRK, 0%; in the assay with SRC (setting [1]), 79%. Besides, the “%Inh” value came out at 1% in the assay on SRMS, 21% in the assay with SRPK1 (setting [1]), 0% with SRPK2 and 0% in the assay with SRPK3.

With `CS(=O)(=O)c1ccc(-c2nc3n(c2-c2ccncc2)CCC3)cc1` [SKF-105942], the “%Inh” value with SIK2 (setting [1]) came to 0%; with SIK, 1%; with SLK (setting [1]), 0%; in the assay on SNARK (setting [1]), 0%; with SNRK, 14%; with SRC (setting [1]), 0%. For the same compound, the “%Inh” value in the assay with SRMS was 0%; in the assay on SRPK1 (setting [1]), 0%; with SRPK2 it was 0%; in the assay on SRPK3, 22%.

As for `CC(C)(C)c1ccc(C(=O)Nc2cn3cc(Cl)ccc3n2)cc1`, the “%Inh” value with SIK2 (setting [1]) is recorded as 0%; with SIK it was 4%; with SLK (setting [1]) it was 24%; in the assay with SNARK (setting [1]) it was 0%; in the assay on SNRK, 0%; in the assay with SRC (setting [1]), 0%. For the same compound, the “%Inh” value in the assay with SRMS, in the assay on SRPK1 (setting [1]), in the assay on SRPK2 and in the assay on SRPK3 was 0% in each case.

As for `CSc1nn2c(=O)cc(N3CCOCC3)nc2n1Cc1cccc(C(F)(F)F)c1C` [GSK2363608], the “%Inh” value in the assay on SIK2 (setting [2]) was 4% and 0%; in the assay on SIK it was 0%; in the assay on SLK (setting [2]) it was 20% and 3%; in the assay with SNARK (setting [2]), 18% and 0%; with SNRK it was 0%; with SRC (setting [2]), 3% and 0%. The “%Inh” value was 0% with SRMS; 34% and 16% in the assay on SRPK1 (setting [2]); 0% with SRPK2; 0% in the assay on SRPK3.

Turning to `O=S(=O)(c1ccc(-c2ccnc3[nH]ccc23)cc1)N1CCCC1` [GSK846226], the “%Inh” value in the assay with SIK2 (setting [1]) is on record as 0%; with SIK it was 0%; in the assay on SLK (setting [1]), 0%; in the assay on SNARK (setting [1]), 16%; in the assay with SNRK, 0%; with SRC (setting [1]), 0%. The “%Inh” value is given as 0% in the assay on SRMS, 60% in the assay with SRPK1 (setting [1]), 0% in the assay with SRPK2 and 3% with SRPK3.

With `Cc1cccc(-c2nc(Nc3cccc(C(N)=O)c3)c3ccccc3n2)n1` [GW876019], the “%Inh” value is 63% with SIK2 (setting [1]); 14% with SIK; 14% with SLK (setting [1]); 0% in the assay on SNARK (setting [1]); 0% in the assay with SNRK; 0% in the assay on SRC (setting [1]). For the same compound, the “%Inh” value was 33% with SRMS, 17% in the assay with SRPK1 (setting [1]), 23% in the assay on SRPK2 and 4% in the assay on SRPK3.

As to `COC(=O)c1c(-c2ccccc2)c2cc(C(=O)O)ccc2c(=O)n1Cc1ccccc1`, the “%Inh” value with SIK2 (setting [1]) was 0%; in the assay with SIK, 0%; in the assay on SLK (setting [1]), 16%; in the assay with SNARK (setting [1]), 5%; with SNRK, 0%; in the assay with SRC (setting [1]) it was 0%. Besides, the “%Inh” value in the assay with SRMS, in the assay on SRPK1 (setting [1]), in the assay on SRPK2 and with SRPK3 was 0% throughout.
